Experimental findings from PubChem BioAssay (Tox21) are described below.

Structures are written as SMILES. Unmarked numbers belong to inactive results. Results filed as inconclusive are left out. Active and inactive are the calls of the source. Calls come from the whole dose curve; as a rule, active = well fitted curve in the direction sought with a large enough effect in the repeat runs; inconclusive = weak or mixed curves; inactive = no such curve, though single readings can be large; an effect the other way counts as inactive or inconclusive.

Experiment [1] is described as follows: A CellTox Green Cytotoxicity Assay to monitor cytotoxicity in HEK293 cells - 40 hour (AID 1224871). Note: nearly all actives have a fitted effect of over 45% in size. Note: potency is the fitted concentration of half-maximal effect. The gist of the method:
(§1)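 Read-out: fluorescence of a cell-impermeant cyanine dye staining DNA of dead cells, proportional to cytotoxicity. HEK293, 600 cells/well with reagent, compound (23 nL DMSO) added after 5 h; reads at 0, 8, 16, 24, 32, 40 h.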

Experiment [2] in a line: qHTS RealTime-Glo MT Cell Viability Assay in HepG2 cells - 8 hour (AID 1224873). Note: nearly all actives have a fitted effect of over 55% in size. The gist of the method: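 HepG2 cells (600/well) mixed with RealTime-Glo MT reagent, settled 5 h at 37 C/5% CO2 before compound addition. Nonlytic NanoLuc luminescence from viable-cell prosubstrate reduction read repeatedly during 40 h treatment at 37 C.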
Background: qHTS replaces the single test concentration by a dilution series.

A short description of experiment [3]: A CellTox Green Cytotoxicity Assay to monitor cytotoxicity in HEK293 cells - 24 hour (AID 1224875). For activity change: series mostly up to about 77 µM. Note: nearly all actives have a fitted effect of over 45% in size. Note: potency is the fitted concentration of half-maximal effect. The gist of the method: as §1
Experiment [4] in a line: A CellTox Green Cytotoxicity Assay to monitor cytotoxicity in HepG2 cells - 16 hour (AID 1224876). Note: nearly all actives have a fitted effect of over 45% in size. Note: potency is the fitted concentration of half-maximal effect. The gist of the method: (§2)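 HepG2, 600 cells/well premixed w/ CellTox Green; 5 h settle, 37 C/5% CO2; pintool cpd add (DMSO); 37 C, 40 h; fluorescence read at 0, 8, 16, 24, 32, 40 h.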
Experiment [5] in a line: qHTS RealTime-Glo MT Cell Viability Assay in HepG2 cells - 32 hour (AID 1224877). Note: nearly all actives have a fitted effect of over 55% in size. The gist of the method:
(§3)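 Cell number in HepG2 cultures estimated from NanoLuc luminescence generated by metabolic reduction of a prosubstrate by living cells. The homogeneous, nonlytic format allowed repeated reads at 0, 8, 16, 24, 32 and 40 h of compound exposure.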

Experiment [6] in a line: A CellTox Green Cytotoxicity Assay to monitor cytotoxicity in HepG2 cells - 24 hour (AID 1224878). Note: nearly all actives have a fitted effect of over 45% in size. Note: potency is the fitted concentration of half-maximal effect. The gist of the method:
as §2

Experiment [7] is described as follows: A CellTox Green Cytotoxicity Assay to monitor cytotoxicity in HepG2 cells - 40 hour (AID 1224879). Note: nearly all actives have a fitted effect of over 40% in size. Note: potency is the fitted concentration of half-maximal effect. The gist of the method: as §2
The nature of experiment [8]: qHTS RealTime-Glo MT Cell Viability Assay in HEK293 cells - 0 hour (AID 1224880). The gist of the method: (§4)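 Luminescence readout at each listed time point; HEK293, 600 cells/well, RealTime-Glo MT reagent added with cells; compounds pinned (23 nL in DMSO) after 5 h at 37 C; continuous culture at 37 C.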
Experiment [9] is described as follows: A CellTox Green Cytotoxicity Assay to monitor cytotoxicity in HEK293 cells - 32 hour (AID 1224881). Note: nearly all actives have a fitted effect of over 40% in size. Note: potency is the fitted concentration of half-maximal effect. The gist of the method:
as §1

Experiment [10] in a line: A CellTox Green Cytotoxicity Assay to monitor cytotoxicity in HepG2 cells - 0 hour (AID 1224882). Note: nearly all actives have a fitted effect of over 35% in size. The gist of the method:
as §2

Experiment [11] is described as follows: A CellTox Green Cytotoxicity Assay to monitor cytotoxicity in HepG2 cells - 32 hour (AID 1224883). Note: nearly all actives have a fitted effect of over 50% in size. Note: potency is the fitted concentration of half-maximal effect. The gist of the method: as §2
Experiment [12] in a line: A CellTox Green Cytotoxicity Assay to monitor cytotoxicity in HEK293 cells - 8 hour (AID 1224884). Note: nearly all actives have a fitted effect of over 35% in size. Note: potency is the fitted concentration of half-maximal effect. The gist of the method: as §1
Experiment [13] in a line: qHTS RealTime-Glo MT Cell Viability Assay in HepG2 cells - 16 hour (AID 1224885). Note: nearly all actives have a fitted effect of over 50% in size. The gist of the method:
as §3

Experiment [14] is described as follows: A CellTox Green Cytotoxicity Assay to monitor cytotoxicity in HEK293 cells - 16 hour (AID 1224888). Note: nearly all actives have a fitted effect of over 35% in size. Note: potency is the fitted concentration of half-maximal effect. The gist of the method:
as §1

Experiment [15] can be described thus: qHTS RealTime-Glo MT Cell Viability Assay in HepG2 cells - 0 hour (AID 1224889). Note: nearly all actives have a fitted effect of over 50% in size. The gist of the method: as §3
Experiment [16] in a line: A CellTox Green Cytotoxicity Assay to monitor cytotoxicity in HepG2 cells - 8 hour (AID 1224890). Note: nearly all actives have a fitted effect of over 45% in size. The gist of the method: as §2
A short description of experiment [17]: qHTS RealTime-Glo MT Cell Viability Assay in HEK293 cells - 16 hour (AID 1224872). For activity change, negative = cytotoxicity: top concentration of the series differs between compounds. Note: nearly all actives have a fitted effect of over 50% in size. Note: potency is the fitted concentration of half-maximal effect. The gist of the method:
(§5)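 Homogeneous bioluminescent viability format in HEK293 cells (600 cells/well). Following 5 h at 37 C/5% CO2, 23 nL compound was pintooled; the signal was measured repeatedly during 40 h incubation.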

Experiment [18] can be described thus: qHTS RealTime-Glo MT Cell Viability Assay in HEK293 cells - 40 hour (AID 1224874). Note: nearly all actives have a fitted effect of over 50% in size. Note: potency is the fitted concentration of half-maximal effect. The note with it: RealTime-Glo luminescence; max response: hits give low values. The gist of the method:
as §4

Experiment [19] in a line: qHTS RealTime-Glo MT Cell Viability Assay in HEK293 cells - 24 hour (AID 1224886). For activity change, negative = cytotoxicity: top concentration of the series differs between compounds. Note: nearly all actives have a fitted effect of over 50% in size. Note: potency is the fitted concentration of half-maximal effect. The gist of the method:
as §5

Experiment [20] can be described thus: qHTS RealTime-Glo MT Cell Viability Assay in HEK293 cells - 8 hour (AID 1224887). For activity change, negative = cytotoxicity: top concentration of the series differs between compounds. Note: nearly all actives have a fitted effect of over 50% in size. Note: potency is the fitted concentration of half-maximal effect. The gist of the method:
as §4
% is set by controls: 0 for no effect and ±100 for the full control effect.

As for `CC(C)Cn1cnc2c(N)nc3ccccc3c21`, the cytotoxicity increase in [1] was 1.7% [at 15.8 µM]; in experiment [4], -13.4% [at 15.8 µM]; in [7], -14.5% [at 15.8 µM]; in [9] it was 3.99% [at 15.8 µM]; in experiment [11] it was -12% [at 15.8 µM]; in experiment [12], 2.79% [at 15.8 µM]. The cytotoxicity increase in experiment [16] is -11.4% [at 15.8 µM]. Besides, in [2], the viability change, negative = cytotoxic was -0.187% [at 15.8 µM]. In addition, the activity change in [3] is 3.75% [at 15.8 µM, hits give high values]; in experiment [14] it was 2.2% [at 15.8 µM, hits give high values]. Moreover, the activity change, negative = cytotoxic in experiment [5] is -0.3% [at 15.8 µM]; in experiment [13], 0.56% [at 15.8 µM]. Also, the cytotoxicity in experiment [6] is -13.9% [at 15.8 µM]; in experiment [10] it was -9.84% [at 15.8 µM]. Further, the activity change, negative = cytotoxicity was -0.941% [at 15.8 µM] in [8] and 12.8% [at 15.8 µM] in experiment [15].

For `COc1cc(S(=O)(=O)O)c(C)cc1N=Nc1c(O)ccc2cc(S(=O)(=O)O)ccc12`, the Potency result in experiment [1], in experiment [17], in experiment [3], in [6], in experiment [7] and in experiment [8] was “inactive” in each case. Besides, the Potency result in experiment [10], in experiment [11], in experiment [12], in experiment [19], in experiment [20] and in experiment [14] was “inactive” throughout. Further, the Potency entry in experiment [16] is “inactive”. For the same compound, the max response in [18] was -10.3%.

`CCN(CC)c1ccc2c(-c3ccc(S(=O)(=O)O)cc3S(=O)(=O)[O-])c3ccc(=[N+](CC)CC)cc-3oc2c1`: the Potency result in [1], in experiment [17], in experiment [3], in experiment [5], in experiment [6] and in experiment [7] was “inactive” each time. Moreover, the Potency result in experiment [8], in experiment [9], in experiment [10], in experiment [11], in experiment [12] and in [13] was “inactive” each time. Besides, the Potency result in [19], in experiment [20], in experiment [14], in [15] and in [16] was “inactive” throughout.

`COc1ccc2c(c1)c(CC(=O)OC/C=C(\C)CC/C=C(\C)CCC=C(C)C)c(C)n2C(=O)c1ccc(Cl)cc1`: the Potency entry in [1], in experiment [17], in experiment [3], in experiment [4], in [5] and in experiment [6] was “inactive” throughout. Also, the Potency result in experiment [7], in experiment [8], in [9], in experiment [10], in experiment [11] and in [13] was “inactive” each time. Moreover, the Potency entry in [19], in [14], in experiment [15] and in experiment [16] was “inactive” in each case.

On to `O=C(Nc1ccc2c(O)c(N=Nc3ccc(N=Nc4ccc(S(=O)(=O)O)cc4)cc3)c(S(=O)(=O)O)cc2c1)c1ccccc1`, for which the Potency result in experiment [1], in [17], in [3], in experiment [6], in experiment [7] and in experiment [10] was “inactive” in each case. Further, the Potency result in experiment [11], in [12], in experiment [19], in experiment [20], in [14] and in experiment [16] was “inactive” throughout. Besides, the max response in experiment [18] is -19.7%.

On to `COC1=C(OC)C(=O)C(CCCCCCCCCCO)=C(C)C1=O`, for which the Potency entry in experiment [1], in experiment [3], in experiment [5], in experiment [6], in experiment [7] and in experiment [8] was “inactive” throughout. Moreover, the Potency result in [9], in [10], in [11], in [12], in experiment [14] and in experiment [15] was “inactive” each time. The Potency result in experiment [16] is “inactive”. Further, the Potency in experiment [17] was 2.39 µM (active); in experiment [19] it was 4.25 µM (active); in experiment [20], 1.69 µM (active).

Consider `Cc1cc(-c2ccc(N=Nc3cc(S(=O)(=O)O)c4ccccc4c3N)c(C)c2)ccc1N=Nc1cc(S(=O)(=O)O)c2ccccc2c1N`, for which the Potency in [1] is 49.2 µM (active); in [18], 2.2 µM (active). The Potency result in [2], in experiment [4], in experiment [5], in experiment [6], in experiment [7] and in [8] was “inactive” in each case. Moreover, the Potency entry in experiment [10], in experiment [11], in experiment [12], in experiment [13], in experiment [20] and in experiment [14] was “inactive” throughout. Moreover, the Potency entry in experiment [15] and in [16] was “inactive” in each case.

As for `S=c1nccc[nH]1`, the Potency entry in experiment [1], in [17], in [3], in [4], in experiment [5] and in experiment [6] was “inactive” throughout. Also, the Potency entry in [7], in [8], in experiment [9], in experiment [10], in [11] and in experiment [12] was “inactive” in each case. The Potency result in experiment [13], in [19], in experiment [20], in [14], in experiment [15] and in experiment [16] was “inactive” throughout.

With `CCCCC(CC)COC(=O)CCCCC(=O)OCc1ccccc1` (stereo not drawn), the Potency result in experiment [1], in experiment [17], in experiment [3], in experiment [4], in experiment [5] and in [6] was “inactive” throughout. Besides, the Potency result in experiment [7], in experiment [8], in experiment [9], in experiment [10], in experiment [11] and in experiment [12] was “inactive” in each case. Besides, the Potency entry in experiment [13], in [19], in [20], in experiment [14], in experiment [15] and in experiment [16] was “inactive” in each case.

In the case of `CCCCCCCCCCCCOCCOCCOCCOCCOCCOCCOCCOCCOCCO`, the Potency in [1] is 10.7 µM (active); in experiment [17], 6.01 µM (active); in experiment [3] it was 13.4 µM (active); in [4], 23.9 µM (active); in experiment [6] it was 23.9 µM (active); in experiment [7], 23.9 µM (active). Also, the Potency was 10.7 µM (active) in [9]; 23.9 µM (active) in [11]; 16.9 µM (active) in experiment [12]; 5.35 µM (active) in [19]; 10.7 µM (active) in experiment [20]; 12 µM (active) in experiment [14]. Also, the Potency result in experiment [8], in experiment [10] and in experiment [15] was “inactive” in each case.

On to `COC(=O)c1ccccc1C`, for which the Potency result in [1], in [17], in [3], in experiment [4], in experiment [5] and in [6] was “inactive” throughout. For the same compound, the Potency entry in experiment [7], in experiment [8], in experiment [9], in experiment [10], in experiment [11] and in experiment [12] was “inactive” in each case. For the same compound, the Potency entry in experiment [13], in experiment [19], in experiment [20], in experiment [14], in experiment [15] and in experiment [16] was “inactive” each time.

As to `Clc1nnc(Cl)c2ccccc12`, the Potency entry in experiment [1], in experiment [17], in [3], in experiment [5], in experiment [6] and in experiment [7] was “inactive” throughout. In addition, the Potency entry in experiment [8], in experiment [9], in experiment [10], in experiment [11], in experiment [12] and in experiment [13] was “inactive” in each case. Also, the Potency result in [19], in [20], in experiment [14], in experiment [15] and in [16] was “inactive” throughout. Moreover, the max response in experiment [18] is -4.03%.

For the compound `CN1CCN2c3ccccc3Cc3ccccc3C2C1` (stereo not drawn), the Potency result in experiment [1], in [17], in [3], in experiment [5], in [10] and in experiment [12] was “inactive” each time. For the same compound, the Potency entry in [13], in [19], in [20], in [14], in experiment [15] and in experiment [16] was “inactive” in each case. Besides, in experiment [18], the max response is -5.98%.
